Laboratory results as given in the supplement of paper PMC10849652.
The full data set covers some 7,900 targets. This sample favours those with a hit. About 0.6% of all pairs of compound and target were hits.

Legend:
Experiment in all cases: log2 fold change, soluble protein after heating vs DMSO (PISA); higher = thermal stabilisation; K562 cells, 10 uM, 30 min; active = over 0.2 and 3.5 SD of the protein, either way, in both replicates (recomputed)
IRAK-1-4 Inhibitor I = compound: C1COCCN1CCN2C3=CC=CC=C3N=C2NC(=O)C4=CC(=CC=C4)[N+](=O)[O-] [IRAK-1-4 Inhibitor I]
Method in brief: (§1)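 For each measurement, 10 μM compound was applied for 30 min to K562 cells at 2×10^6 cells/mL. Aliquots were heated for 3 min across 48°C-58°C, pooled, and extracted in PBS with 0.5% NP-40 at 4°C; the supernatant after 21,000xg for 90 min was soluble protein. This was quantified by TMTpro 16plex LC-MS/MS with channel sums equalised, and thermal stability was reported relative to control samples from duplicates, on a log2 fold-change scale.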

ibrutinib = compound: C=CC(=O)N1CCC[C@@H](n2nc(-c3ccc(Oc4ccccc4)cc3)c3c(N)ncnc32)C1 [ibrutinib]
Method in brief: as §1

[1] = compound: CC(=O)c1cnc2ccc(-c3cc(Cl)c(O)c(Cl)c3)nc2c1N[C@H]1CC[C@H](CN(C)C)CC1
Method in brief: as §1

ralimetinib = compound: CC(C)(C)Cn1c(N)nc2ccc(-c3[nH]c(C(C)(C)C)nc3-c3ccc(F)cc3)nc21 [ralimetinib]
Method in brief: as §1

[2] = compound: CC(C)(O)CC(=O)NCCn1ccc2ncnc(Nc3ccc(Oc4cccc(C(F)(F)F)c4)c(Cl)c3)c21
Method in brief: as §1

[3] = compound: CC(C)C1=C2N=C(C=C(N2N=C1)NCC3=CC=CC=C3)NCCCCCCN
Method in brief: as §1

[4] = compound: CC(C)C[C@@H](C=O)NC(=O)[C@H](CC(C)C)NC(=O)[C@H](CC(C)C)NC(=O)OCc1ccccc1
Method in brief: as §1

pinometostat = compound: CC(C)N(C[C@H]1O[C@@H](n2cnc3c(N)ncnc32)[C@H](O)[C@@H]1O)[C@H]1C[C@@H](CCc2nc3cc(C(C)(C)C)ccc3[nH]2)C1 [pinometostat]
Method in brief: as §1

[5] = compound: CC1=C(C(CC(=O)N1)C2=CC=C(C=C2)C(F)(F)F)C(=O)NC3=C(C=C4C(=C3)C=NN4)F
Method in brief: as §1

[6] = compound: CC1=C(C2=C(C=C1)C(=O)C3=CC=CC=C3N2CCCN)C
Method in brief: as §1

Measured: log2 fold change

MASTL (UniProt Q96GX5)
Sequence of UniProt Q96GX5 (Q96GX5 whole entry, looked up): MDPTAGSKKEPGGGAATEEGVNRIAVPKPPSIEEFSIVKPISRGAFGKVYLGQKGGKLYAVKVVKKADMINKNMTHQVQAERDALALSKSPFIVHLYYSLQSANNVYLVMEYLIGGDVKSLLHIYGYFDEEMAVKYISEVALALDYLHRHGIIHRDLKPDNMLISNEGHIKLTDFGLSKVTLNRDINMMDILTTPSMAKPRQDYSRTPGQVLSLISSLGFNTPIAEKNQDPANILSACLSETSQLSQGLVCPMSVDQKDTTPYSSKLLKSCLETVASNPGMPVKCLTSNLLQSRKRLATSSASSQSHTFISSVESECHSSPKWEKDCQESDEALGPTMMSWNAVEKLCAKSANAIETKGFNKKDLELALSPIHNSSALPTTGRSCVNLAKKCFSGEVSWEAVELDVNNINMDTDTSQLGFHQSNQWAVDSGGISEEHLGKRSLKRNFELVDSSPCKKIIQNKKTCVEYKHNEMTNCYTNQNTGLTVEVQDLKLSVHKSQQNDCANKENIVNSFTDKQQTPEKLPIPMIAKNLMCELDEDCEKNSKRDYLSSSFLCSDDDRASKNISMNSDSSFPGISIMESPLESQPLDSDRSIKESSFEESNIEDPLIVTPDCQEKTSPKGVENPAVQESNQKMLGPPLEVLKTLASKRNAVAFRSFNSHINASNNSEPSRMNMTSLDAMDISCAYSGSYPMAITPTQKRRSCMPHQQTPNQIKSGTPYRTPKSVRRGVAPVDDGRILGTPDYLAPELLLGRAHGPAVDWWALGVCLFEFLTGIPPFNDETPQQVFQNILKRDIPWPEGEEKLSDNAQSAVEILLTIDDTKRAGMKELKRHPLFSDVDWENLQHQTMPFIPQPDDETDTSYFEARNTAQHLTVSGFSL
inactive: IRAK-1-4 Inhibitor I -0.001 | ibrutinib -0.008 | [1] -0.061 | ralimetinib 0.001 | [3] -0.028 | [4] 0.138 | pinometostat 0.07 | [5] 0.022
active: [2] -0.393

LTV1 (UniProt Q96GA3)
inactive: IRAK-1-4 Inhibitor I -0.101 | ibrutinib -0.009 | [1] 0.224 | ralimetinib 0.134 | [2] 0.001 | [3] -0.233 | [4] 0.104 | pinometostat 0.249 | [5] -0.005
active: [6] -0.726

KIF2C (UniProt Q99661)
inactive: IRAK-1-4 Inhibitor I -0.111 | ibrutinib -0.033 | [1] -0.058 | ralimetinib 0.028 | [2] -0.069 | [3] -0.065 | [4] 0.035 | pinometostat 0.031 | [5] -0.008 | [6] 0.028

KLHDC4 (UniProt Q8TBB5)
inactive: IRAK-1-4 Inhibitor I -0.008 | ibrutinib -0.011 | [1] -0.008 | ralimetinib 0.062 | [2] 0.002 | [3] 0.065 | [4] 0.017 | pinometostat 0.199 | [5] -0.123 | [6] 0.159

KIAA1324L (UniProt A8MWY0)
Sequence of UniProt A8MWY0 (A8MWY0 whole entry, looked up): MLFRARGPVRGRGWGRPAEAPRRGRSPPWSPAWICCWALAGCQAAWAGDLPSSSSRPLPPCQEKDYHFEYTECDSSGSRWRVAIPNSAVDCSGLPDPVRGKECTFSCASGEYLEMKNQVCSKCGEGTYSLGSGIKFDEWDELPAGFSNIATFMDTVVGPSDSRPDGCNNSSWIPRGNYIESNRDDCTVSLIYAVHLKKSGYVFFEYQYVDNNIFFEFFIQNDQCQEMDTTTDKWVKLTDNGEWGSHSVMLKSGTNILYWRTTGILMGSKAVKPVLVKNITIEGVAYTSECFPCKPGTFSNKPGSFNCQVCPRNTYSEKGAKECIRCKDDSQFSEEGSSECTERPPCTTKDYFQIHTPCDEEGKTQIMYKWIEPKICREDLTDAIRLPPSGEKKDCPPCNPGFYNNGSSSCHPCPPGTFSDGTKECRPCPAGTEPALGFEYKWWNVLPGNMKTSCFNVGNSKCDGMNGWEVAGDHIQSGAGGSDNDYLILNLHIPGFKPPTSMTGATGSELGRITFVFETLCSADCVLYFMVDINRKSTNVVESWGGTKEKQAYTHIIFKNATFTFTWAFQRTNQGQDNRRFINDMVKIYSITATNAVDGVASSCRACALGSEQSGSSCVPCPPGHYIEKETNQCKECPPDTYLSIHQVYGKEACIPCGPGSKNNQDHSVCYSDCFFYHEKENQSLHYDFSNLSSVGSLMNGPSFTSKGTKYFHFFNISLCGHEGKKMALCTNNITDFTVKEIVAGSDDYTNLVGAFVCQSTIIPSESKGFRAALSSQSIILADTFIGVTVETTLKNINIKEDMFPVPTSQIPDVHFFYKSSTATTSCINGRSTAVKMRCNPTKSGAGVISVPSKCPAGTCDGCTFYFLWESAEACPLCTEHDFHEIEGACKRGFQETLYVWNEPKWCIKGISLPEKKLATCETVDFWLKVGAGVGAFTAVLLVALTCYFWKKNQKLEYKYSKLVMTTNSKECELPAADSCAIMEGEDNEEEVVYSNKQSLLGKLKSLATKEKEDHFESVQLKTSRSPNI
inactive: IRAK-1-4 Inhibitor I 0.027 | ibrutinib -0.056 | [1] -0.052 | ralimetinib -0.024 | [2] -0.038 | [3] 0.024 | [4] 0 | pinometostat -0.008 | [5] 0.034 | [6] -0.037

LUC7L2 (UniProt Q9Y383)
active: [1] -0.646
inactive: IRAK-1-4 Inhibitor I -0.207 | ibrutinib -0.026 | ralimetinib 0.111 | [2] 0.031 | [3] -0.134 | [4] -0.04 | pinometostat -0.048 | [5] 0.009 | [6] -0.037

METAP1D (UniProt Q6UB28)
Sequence of UniProt Q6UB28 (Q6UB28 whole entry, looked up): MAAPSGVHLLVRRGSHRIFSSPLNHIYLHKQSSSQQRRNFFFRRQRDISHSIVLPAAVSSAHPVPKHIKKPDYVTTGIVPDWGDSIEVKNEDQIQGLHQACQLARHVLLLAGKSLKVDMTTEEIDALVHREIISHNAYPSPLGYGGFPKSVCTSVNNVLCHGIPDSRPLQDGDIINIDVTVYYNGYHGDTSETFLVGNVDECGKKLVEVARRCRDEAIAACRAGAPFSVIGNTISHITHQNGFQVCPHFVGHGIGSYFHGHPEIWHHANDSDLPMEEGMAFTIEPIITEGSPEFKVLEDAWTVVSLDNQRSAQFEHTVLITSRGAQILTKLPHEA
inactive: IRAK-1-4 Inhibitor I -0.122 | ibrutinib 0.017 | [1] 0.084 | ralimetinib 0.01 | [2] -0.032 | [3] 0.094 | [4] 0.044 | pinometostat -0.003 | [5] 0.073 | [6] -0.024

IPO11 isoform 2 (UniProt Q9UI26)
inactive: IRAK-1-4 Inhibitor I 0.011 | ibrutinib -0.014 | [1] 0.039 | ralimetinib -0.016 | [2] -0.095 | [3] 0.018 | [4] -0.039 | pinometostat -0.035 | [5] 0.002 | [6] -0.018

MAP4K4 isoform 3 (UniProt O95819)
inactive: IRAK-1-4 Inhibitor I 0 | ibrutinib 0.043 | ralimetinib -0.039 | [2] -0.023 | [3] -0.027 | [4] 0.024 | pinometostat 0.046 | [5] 0.107 | [6] 0.073
active: [1] -1.13

IRAK4 (UniProt Q9NWZ3)
Sequence of UniProt Q9NWZ3 (Q9NWZ3 whole entry, looked up): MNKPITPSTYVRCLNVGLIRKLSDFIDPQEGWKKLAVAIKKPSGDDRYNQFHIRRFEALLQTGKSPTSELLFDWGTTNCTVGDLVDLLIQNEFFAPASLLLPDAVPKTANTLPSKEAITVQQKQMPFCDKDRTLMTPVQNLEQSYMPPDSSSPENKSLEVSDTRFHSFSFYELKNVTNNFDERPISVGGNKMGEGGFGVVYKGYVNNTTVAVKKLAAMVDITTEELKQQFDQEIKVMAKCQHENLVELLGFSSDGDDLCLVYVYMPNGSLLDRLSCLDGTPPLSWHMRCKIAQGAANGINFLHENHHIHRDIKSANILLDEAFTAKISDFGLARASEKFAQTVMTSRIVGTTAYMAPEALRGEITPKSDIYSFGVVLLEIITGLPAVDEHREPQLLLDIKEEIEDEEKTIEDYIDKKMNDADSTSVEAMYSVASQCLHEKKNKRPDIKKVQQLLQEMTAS
active: [3] -0.252
inactive: IRAK-1-4 Inhibitor I -0.012 | ibrutinib 0.002 | [1] 0.196 | ralimetinib -0.014 | [2] -0.092 | [4] -0.026 | pinometostat 0.065 | [5] 0.02 | [6] -0.002

MAPK9 (UniProt P45984)
inactive: IRAK-1-4 Inhibitor I -0.002 | ibrutinib -0.016 | ralimetinib 0.208 | [2] 0.005 | [3] -0.037 | [4] -0.032 | pinometostat -0.032 | [5] -0.022 | [6] 0
active: [1] 0.278

MARCKSL1 (UniProt P49006)
inactive: IRAK-1-4 Inhibitor I 0.041 | ibrutinib 0 | [1] -0.039 | ralimetinib -0.069 | [2] 0.106 | [3] 0.006 | [4] -0.034 | pinometostat -0.017 | [5] -0.031 | [6] 0.028

LEMD2 (UniProt Q8NC56)
inactive: IRAK-1-4 Inhibitor I 0.015 | ibrutinib 0.082 | [1] -0.066 | ralimetinib -0.02 | [2] -0.024 | [4] 0.022 | pinometostat -0.014 | [5] -0.051 | [6] 0.131
active: [3] -0.63

MAP4 (UniProt P27816)
inactive: IRAK-1-4 Inhibitor I 0.003 | ibrutinib 0 | [1] 0.012 | ralimetinib 0.025 | [2] 0.012 | [3] 0.076 | [4] 0.019 | pinometostat 0.001 | [5] 0.006 | [6] 0.08

LRBA, A0A494BZW2
inactive: IRAK-1-4 Inhibitor I 0.02 | ibrutinib 0.018 | [1] -0.009 | ralimetinib 0.01 | [2] 0 | [3] -0.436 | [4] 0.041 | pinometostat 0.076 | [5] 0.006 | [6] -0.237

MAPKAPK5 (UniProt Q8IW41)
inactive: IRAK-1-4 Inhibitor I 0.029 | ibrutinib -0.003 | [1] 0.052 | ralimetinib 0.029 | [2] -0.139 | [3] 0.218 | [4] 0.055 | pinometostat -0.042 | [5] -0.161 | [6] 0.002

MAPKAPK2 (UniProt P49137)
Sequence of UniProt P49137 (P49137 whole entry, looked up): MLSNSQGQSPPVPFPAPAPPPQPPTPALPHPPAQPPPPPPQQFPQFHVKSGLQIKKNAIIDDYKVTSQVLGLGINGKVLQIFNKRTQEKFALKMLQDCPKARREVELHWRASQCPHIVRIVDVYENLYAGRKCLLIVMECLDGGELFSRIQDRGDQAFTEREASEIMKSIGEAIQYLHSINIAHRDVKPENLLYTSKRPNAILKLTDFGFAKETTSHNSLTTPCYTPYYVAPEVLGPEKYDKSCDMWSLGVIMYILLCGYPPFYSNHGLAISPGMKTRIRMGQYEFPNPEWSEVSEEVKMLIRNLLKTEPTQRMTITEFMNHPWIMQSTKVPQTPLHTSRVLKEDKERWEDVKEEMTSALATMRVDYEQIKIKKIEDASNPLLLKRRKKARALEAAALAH
inactive: IRAK-1-4 Inhibitor I 0.039 | ibrutinib -0.009 | ralimetinib 0.213 | [2] -0.03 | [3] -0.048 | [4] -0.022 | pinometostat -0.028 | [5] -0.03 | [6] -0.009
active: [1] 0.267

LIMD1 (UniProt Q9UGP4)
inactive: IRAK-1-4 Inhibitor I 0.03 | ibrutinib 0.033 | [1] -0.008 | ralimetinib 0.035 | [2] -0.035 | [3] 0.044 | [4] -0.072 | pinometostat 0.016 | [5] 0.003 | [6] -0.032

LRBA (UniProt P50851)
inactive: IRAK-1-4 Inhibitor I 0.015 | ibrutinib -0.02 | [1] -0.006 | ralimetinib -0.023 | [2] -0.059 | [3] -0.091 | [4] 0.005 | pinometostat 0.008 | [5] -0.005 | [6] -0.004

MDN1 (UniProt Q9NU22)
inactive: IRAK-1-4 Inhibitor I -0.011 | ibrutinib -0.046 | [1] -0.126 | ralimetinib -0.015 | [2] -0.24 | [3] -0.22 | [4] -0.029 | pinometostat -0.009 | [5] 0.006 | [6] 0.005

KEAP1 (UniProt Q14145)
inactive: IRAK-1-4 Inhibitor I 0.008 | ibrutinib -0.085 | [1] 0.022 | ralimetinib 0.074 | [2] -0.07 | [4] 0.023 | pinometostat 0.109 | [5] -0.017 | [6] 0.028
active: [3] -0.233

MIA2 (UniProt Q96PC5)
Sequence of UniProt Q96PC5 (Q96PC5 whole entry, looked up): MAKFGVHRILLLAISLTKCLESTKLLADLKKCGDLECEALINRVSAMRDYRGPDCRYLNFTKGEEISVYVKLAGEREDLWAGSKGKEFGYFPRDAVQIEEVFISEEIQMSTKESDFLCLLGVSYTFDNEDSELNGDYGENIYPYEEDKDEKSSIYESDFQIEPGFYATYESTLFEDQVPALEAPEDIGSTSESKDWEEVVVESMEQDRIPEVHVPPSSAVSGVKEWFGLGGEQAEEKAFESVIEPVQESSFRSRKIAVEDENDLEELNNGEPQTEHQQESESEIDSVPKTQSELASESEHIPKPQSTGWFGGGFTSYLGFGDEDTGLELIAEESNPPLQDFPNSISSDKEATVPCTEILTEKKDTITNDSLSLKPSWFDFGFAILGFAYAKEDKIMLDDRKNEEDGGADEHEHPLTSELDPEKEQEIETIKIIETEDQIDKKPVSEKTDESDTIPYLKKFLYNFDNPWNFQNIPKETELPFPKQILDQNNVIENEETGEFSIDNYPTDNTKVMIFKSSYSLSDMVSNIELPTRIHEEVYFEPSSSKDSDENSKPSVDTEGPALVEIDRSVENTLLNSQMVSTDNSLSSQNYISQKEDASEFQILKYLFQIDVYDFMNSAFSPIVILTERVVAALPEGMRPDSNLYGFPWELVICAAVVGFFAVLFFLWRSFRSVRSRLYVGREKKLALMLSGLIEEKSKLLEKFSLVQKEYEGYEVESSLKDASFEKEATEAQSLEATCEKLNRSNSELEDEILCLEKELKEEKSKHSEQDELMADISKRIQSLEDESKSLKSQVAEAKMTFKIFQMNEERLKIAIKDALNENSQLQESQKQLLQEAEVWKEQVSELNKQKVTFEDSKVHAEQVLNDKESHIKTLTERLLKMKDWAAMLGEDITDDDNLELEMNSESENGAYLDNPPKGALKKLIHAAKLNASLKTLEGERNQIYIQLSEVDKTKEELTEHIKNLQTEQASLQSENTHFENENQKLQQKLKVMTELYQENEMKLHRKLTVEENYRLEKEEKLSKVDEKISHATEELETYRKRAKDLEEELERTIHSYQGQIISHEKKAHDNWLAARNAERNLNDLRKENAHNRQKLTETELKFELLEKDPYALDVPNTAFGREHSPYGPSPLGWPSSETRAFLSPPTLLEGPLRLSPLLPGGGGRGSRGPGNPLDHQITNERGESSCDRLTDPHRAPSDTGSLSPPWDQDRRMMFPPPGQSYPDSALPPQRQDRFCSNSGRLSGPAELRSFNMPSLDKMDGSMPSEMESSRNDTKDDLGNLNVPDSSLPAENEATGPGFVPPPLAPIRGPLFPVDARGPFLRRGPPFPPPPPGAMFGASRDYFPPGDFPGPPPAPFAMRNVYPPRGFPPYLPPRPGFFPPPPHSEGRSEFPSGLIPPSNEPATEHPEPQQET
inactive: IRAK-1-4 Inhibitor I -0.036 | ibrutinib 0.008 | [1] -0.059 | ralimetinib -0.003 | [2] 0.03 | [3] -0.155 | [4] 0.035 | pinometostat 0.043 | [5] 0.077 | [6] 0.032

MCCC2 (UniProt Q9HCC0)
Sequence of UniProt Q9HCC0 (Q9HCC0 whole entry, looked up): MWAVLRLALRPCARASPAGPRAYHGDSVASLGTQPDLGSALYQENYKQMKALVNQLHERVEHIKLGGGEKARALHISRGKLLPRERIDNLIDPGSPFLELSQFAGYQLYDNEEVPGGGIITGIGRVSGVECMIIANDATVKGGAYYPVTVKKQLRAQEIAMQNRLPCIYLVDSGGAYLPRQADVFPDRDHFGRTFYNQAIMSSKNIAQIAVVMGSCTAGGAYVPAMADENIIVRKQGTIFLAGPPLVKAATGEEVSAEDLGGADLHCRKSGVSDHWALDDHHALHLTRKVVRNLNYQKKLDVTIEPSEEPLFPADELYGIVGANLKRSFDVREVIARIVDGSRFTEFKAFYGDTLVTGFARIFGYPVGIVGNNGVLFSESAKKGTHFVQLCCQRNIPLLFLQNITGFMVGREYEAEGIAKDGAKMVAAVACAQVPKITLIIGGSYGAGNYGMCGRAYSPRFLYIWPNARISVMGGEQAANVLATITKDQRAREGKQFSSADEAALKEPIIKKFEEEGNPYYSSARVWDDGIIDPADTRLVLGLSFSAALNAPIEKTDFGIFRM
inactive: IRAK-1-4 Inhibitor I 0.046 | ibrutinib 0.019 | [1] 0.047 | ralimetinib -0.015 | [2] 0.027 | [3] 0.024 | [4] -0.04 | pinometostat -0.05 | [5] 0 | [6] 0.003

LDAH isoform 2 (UniProt Q9H6V9)
inactive: IRAK-1-4 Inhibitor I 0.039 | ibrutinib 0.066 | [1] -0.039 | ralimetinib 0.077 | [4] 0.019 | pinometostat 0 | [5] -0.053 | [6] 0.073
active: [2] 0.464 | [3] -0.286

LMNA (UniProt P02545)
inactive: IRAK-1-4 Inhibitor I 0.006 | ibrutinib -0.023 | [1] -0.18 | ralimetinib -0.058 | [2] 0.115 | [3] 0.076 | [4] 0 | pinometostat -0.057 | [5] 0.005 | [6] -0.017

KLC2 (UniProt Q9H0B6)
active: [1] -0.309
inactive: IRAK-1-4 Inhibitor I -0.035 | ibrutinib -0.024 | ralimetinib 0.041 | [2] -0.02 | [3] -0.107 | [4] 0.083 | pinometostat 0.023 | [5] -0.03 | [6] 0.133

IK (UniProt Q13123)
inactive: IRAK-1-4 Inhibitor I -0.139 | ibrutinib -0.067 | [1] -0.06 | ralimetinib -0.007 | [2] 0.054 | [3] 0.031 | [4] 0.239 | pinometostat 0.038 | [5] 0.022 | [6] 0.148

LUZP1 (UniProt Q86V48)
inactive: IRAK-1-4 Inhibitor I -0.136 | ibrutinib -0.074 | [1] 0.275 | ralimetinib 0.08 | [2] 0.114 | [3] 0.019 | [4] 0.139 | pinometostat 0.113 | [5] 0.124 | [6] 0.079

MICOS13 (UniProt Q5XKP0)
inactive: IRAK-1-4 Inhibitor I 0.087 | ibrutinib -0.012 | [1] -0.022 | ralimetinib -0.077 | [2] -0.193 | [3] -0.146 | [4] 0.006 | pinometostat -0.023 | [5] -0.009 | [6] -0.008

ITM2B (UniProt Q9Y287)
inactive: IRAK-1-4 Inhibitor I -0.008 | ibrutinib 0.071 | [1] -0.043 | ralimetinib -0.005 | [2] -0.042 | [3] -0.119 | [4] 0.197 | pinometostat 0.03 | [5] 0.117 | [6] -0.198
